Screening data from PubChem BioAssay.
A selection: hits, their analogues and other compounds. The true share with any hit is near 17%.
S2 tox: cell viability loss in ATXN counter-screen; Potency, µM (highest dose often 56.7 µM), hits mostly cytotoxic; 0.49% of 400,000 active; S2 cells (HEK-293 line with an ATXN2-luciferase reporter) viability, CellTiter-Fluor protease fluorescence, 24 h; AID 651635; note: nearly all actives have a fitted effect of over 40% in size
TDP1 cell CPT: DT40-hTDP1 cell growth loss with CPT. chicken DT40 Tdp1-/-;hTDP1 cells + 20 nM CPT, ATP luminescence, 48 h. Potency, µM (top dose mostly 46.2 µM), hits mostly inhibitors. 12% of 420,000 active. AID 686979; note: nearly all actives have a fitted effect of over 55% in size
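Chicken DT40 Tdp1-/- cells stably complemented with human TDP1 were seeded at 400 cells/well in medium containing 20 nM camptothecin, exposed to pin-transferred compounds, and grown at 37 °C for at least 48 hr. Viability was read as ATP luminescence.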
TGFb inhibitor: blocks TGF-b signaling | HepG2 CAGA-GFP TGF-b/SMAD3 reporter, GFP fluorescence, 18 h; TGF-beta stimulated, 500 pg/mL final | Potency, µM (top dose mostly 46.1 µM), actives largely listed as inhibitors | 1.2% of 410,000 active; note: nearly all actives have a fitted effect of over 65% in size
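TGF-beta reporter screen: HEPG2 CAGA-GFP, 1% FBS, 500 pg/mL TGF-beta final, 18 h; per-cell GFP summed per well; curves fitted and categorized by class.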
ATXN2 expr inh: ATXN2 expression inhibition; AID 1745845; 0.72% of 360,000 active; Potency, µM (titrated, usually from 57 µM), actives largely listed as inhibitors; HEK-293 ATXN2-luciferase reporter, luminescence, 24 h; note: nearly all actives have a fitted effect of over 55% in size
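qHTS (up to 57 uM final) was run with 24 h compound exposure of reporter cells at 37 °C. Each well was multiplexed: SteadyGlo luminescence measured ATXN2-luciferase expression after a fluorogenic Gly-Phe-AFC viability readout (25 uM final).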
TDP1 cell noCPT: qHTS for Inhibitors of human tyrosyl-DNA phosphodiesterase 1 (TDP1): qHTS in cells in absence of CPT; DT40 Tdp1-/- hTDP1 cells, no CPT, ATP luminescence, 48 h; Potency, µM (doses to about 46.2 µM), hits mostly inhibitors; 15% of 420,000 active; note: nearly all actives have a fitted effect of over 55% in size
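Camptothecin absent (DMSO only). Human TDP1-complemented DT40 knockout cells, 400 cells/well, 37 °C for minimum 48 hr; ATP measured via CellTiter-Glo, 30 min dark incubation, luminescence.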
HepG2 tox: HepG2 cytotoxicity, counter-screen for TGF-b inhibitors. HepG2 CAGA-GFP viability, ATP luminescence, 18 h. 0.76% of 410,000 active. Potency, µM (series often up to 46.1 µM), hits mostly cytotoxic
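CellTiter-Glo luminescence gave cytotoxicity after 18 hours at 37 degrees C. The cells were HepG2 CAGA-GFP in 1% FBS DMEM, stimulated with 500 pg/mL TGF-beta after compound addition. %Activity was normalised to no-cell wells (complete cell-killing) and DMSO (no toxicity), and curves were fitted and classified.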
Large screens that a line does not name were inactive. Calls come from the whole dose curve; as a rule, active = well fitted curve in the direction sought with a large enough effect; inconclusive = small, poorly fitted or top-dose-only effect, or another doubt; inactive = no such curve, though single readings can be large; an effect the other way counts as inactive or inconclusive.

COc1ccccc1NC(=O)CSc1ccc(-c2ccccn2)nn1	S2 tox inconclusive, TDP1 cell CPT inconclusive, ATXN2 expr inh inconclusive, TDP1 cell noCPT inconclusive
NC(=O)c1cc([N+](=O)[O-])c(Cl)cc1NCc1ccccn1	S2 tox inconclusive, TDP1 cell CPT inconclusive, TDP1 cell noCPT 26µM
Cc1cccc(C)c1NC(=O)c1csc2c1CCCC2	TDP1 cell CPT 3.66µM, TDP1 cell noCPT 5.17µM (no result: S2 tox, ATXN2 expr inh)
CCc1cccc(NC(=O)CN(c2ccc(OC)cc2)S(=O)(=O)c2c(C)n[nH]c2C)c1	none (no result: S2 tox, ATXN2 expr inh)
CC1=C(C(=O)OCc2ccccc2)C(c2ccc3c(c2)OCO3)NC(=O)N1CCCC(=O)O (centres undefined)	TDP1 cell CPT inconclusive, TDP1 cell noCPT 0.15µM
O=C(c1ccc(S(=O)(=O)N2CCCCCC2)cc1)N1CCN(Cc2ccccc2)CC1	none
NC(=S)NNc1ccnc2cc(Cl)ccc12	TDP1 cell noCPT inconclusive
O=C1/C(=C/c2ccccc2)NC(=S)N1C(c1ccccc1)c1ccccc1	S2 tox inconclusive, TDP1 cell CPT 4.6µM, TDP1 cell noCPT 5.8µM
O=c1[nH]nc(CNc2cccc(C(F)(F)F)c2)c2ccccc12	TDP1 cell CPT 26µM, TDP1 cell noCPT 15µM (no result: ATXN2 expr inh)
CCOC(=O)c1[nH]c2c(c1Cc1ccccc1C)C(=O)CC(c1ccccc1)C2 (centres undefined)	TDP1 cell CPT inconclusive, TDP1 cell noCPT inconclusive
CCCOc1ccccc1Cn1c(=O)sc2ccccc21	TDP1 cell CPT inconclusive, TDP1 cell noCPT inconclusive
CC(=O)c1ccc(OC2(C)CCN(Cc3csc4ccccc34)C2)cc1 (centres undefined)	TDP1 cell CPT inconclusive, TDP1 cell noCPT inconclusive
O=C(COC(=O)c1ccc([N+](=O)[O-])o1)NCc1ccccc1	TGFb inhibitor inconclusive
O=C(Nc1ccccc1Sc1ccccc1)c1ccccc1F	none
Cc1ccc(OCCCOc2cccc3cccnc23)cc1C	TDP1 cell CPT inconclusive, TGFb inhibitor inconclusive, TDP1 cell noCPT inconclusive
Cc1ccc(Cn2c(C(CO)Nc3nc(-c4ccc(F)cc4)cs3)nc3ccccc32)cc1 (centres undefined)	TDP1 cell CPT inconclusive, ATXN2 expr inh inconclusive, TDP1 cell noCPT 16.4µM (no result: S2 tox)
CC1(Cc2ccc(S(C)(=O)=O)cc2)C(=O)Nc2ccc(Cl)cc21 (centres undefined)	none
COc1cc2ccccc2cc1C(=O)Nc1cccc(-c2nc3cc(C)c(C)cc3o2)c1C	none
Cc1ccc2nc(NC(=O)CSc3nccn3Cc3ccc(Cl)cc3)sc2c1	none (no result: S2 tox, ATXN2 expr inh)
Cc1cc[n+](CC2OCc3ccccc3CO2)cc1	TDP1 cell CPT inconclusive, TDP1 cell noCPT 18µM
CCOC(=O)c1cnc2c(-c3ccccc3OC)c(C)nn2c1C	TDP1 cell CPT inconclusive, TDP1 cell noCPT inconclusive
COc1ccc(OC)c(NC(=O)CSc2nc3ccccc3c(=O)n2CC2CCCO2)c1 (centres undefined)	none
C=CCNC(=O)c1ccccc1NC(=O)c1ccc(Cl)c(S(=O)(=O)Nc2cc(C)ccc2C)c1	TDP1 cell CPT 18.4µM, TGFb inhibitor inconclusive, TDP1 cell noCPT inconclusive
COc1ccccc1NC(=O)CSC(N)=O	TDP1 cell CPT inconclusive, TDP1 cell noCPT 21µM
Cc1nc2cc(S(=O)(=O)N(C)C)ccc2n1-c1ccccc1	TDP1 cell noCPT inconclusive
O=C(CN(C1CCCCC1)S(=O)(=O)c1ccc(Cl)cc1)NCc1cccnc1	TDP1 cell CPT inconclusive, TDP1 cell noCPT 16µM
CCN(Cc1ccccc1)CC(O)COC(c1ccc(OC)cc1)c1ccc(OC)cc1 (centres undefined)	TDP1 cell CPT 20.6µM, TGFb inhibitor inconclusive, TDP1 cell noCPT 20.6µM
Cc1cccc(C(=O)Nc2cccc(S(=O)(=O)NCc3ccco3)c2)c1	S2 tox inconclusive, TDP1 cell CPT inconclusive, TDP1 cell noCPT inconclusive
